# Bioassay records: PubChem, National Center for Advancing Translational Sciences (NCATS)
# Giardia killer = Giardia lamblia killing | 0.15% of 340,000 active | activity change, % at 7.66 µM, hits read low | Giardia lamblia trophozoite viability | AID 540267; in the data active = activity change below about -80%; inconclusive = between about -30% and that limit;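 also: parasites exposed to compound for two days anaerobically before the ATP read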
#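 Giardia trophozoites, 100 cells per well, were exposed to compounds for 48 hrs at 37 deg C under anaerobic conditions; viability was then read as ATP content by bioluminescence after 15-30 min at room temperature.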
# Coupling enz = coupling enzyme interference in Giardia aldolase counter-screen. coupling enzyme system counterscreen, AmpLite Red fluorescence. activity change, negative = inhibition, % at 58.2 µM, hits read low. AID 2472. 0.67% of 290,000 active; in the data active = activity change below about -30%
#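 Activity here indicates interference with the coupling reaction, not aldolase inhibition. Compounds at 57.5 uM final met coupling enzymes for 10 min at RT; substrate and AmpLite Red detection followed, with a 525/598 nm fluorescence read after 20 min.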
# hERG WT inh = blocks the wildtype human KCNH2 potassium channel; Q12809; U2OS, BacMam KCNH2, thallium flux FluxOr; active compounds read low; activity change, % at 1.84 µM; 0.37% of 340,000 active; AID 720551;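 active = maximum activity change below -70%; inconclusive = maximum activity change between -70% and -50%; inactive = maximum activity change above -50%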
#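 U2OS cells transduced with wild-type KCNH2 virus are loaded with FluxOr dye for 45 min, and thallium flux is measured in kinetic reads before and after stimulation buffer. Rate constants are normalized to DMSO controls.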
# KCNH2 3.1 inh = inhibitors of human KCNH2 3.1 potassium channel isoform; AID 720553; activity change, % (tested at about 1.8 µM); 0.95% of 340,000 active; U2OS KCNH2 3.1, thallium flux FluxOr; active compounds read low;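 active = maximum activity change below -70%; inconclusive = maximum activity change from -70% to -50%; inactive = maximum activity change above -50%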;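 also: thallium influx rate constant from kinetic fluorescence after stimulation buffer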
#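 Measured as rate of thallium-driven FluxOr signal in transduced U2OS cells carrying the 3.1 channel, read kinetically for 2 min upon stimulation; values are rate constants scaled to DMSO control wells.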
# USP1 inh = USP1/UAF1 (human) deubiquitinase inhibition; O94782; recombinant USP1/UAF1, Ub-Rhodamine cleavage fluorescence; Potency, µM (top dose mostly 57.1 µM), for inactives: at the highest dose activity change, negative = inhibition, usual class: inhibitors; 0.23% of 390,000 active; AID 743255; active = well fitted inhibition curve with a large enough effect; inconclusive = small, poorly fitted or top-dose-only effect; inactive = no such curve, though single readings can be large or run the other way; also: potency is read from the fitted curve at half-maximal effect; nearly all actives have a fitted effect of over 60% in size
#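 1 nM enzyme complex + cpd, 15 min RT; start with Ub-Rho 150nM final; kinetic fluorescence ex 480/em 540, 6 reads q60 s. Buffer 50mM HEPES pH 7.8, 0.5mM EDTA, 0.1 mg/ml BSA, 1mM TCEP, 0.01% Tween-20.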
# * marks the source's active call; other numbers are inactive results; ? = inconclusive; · = not tested or not shown. An excerpt weighted towards active compounds, which were near 1.7% of everything screened. % is scaled to controls: 0 for no effect and ±100 for the full control effect.
SMILES,Giardia killer,Coupling enz,hERG WT inh,KCNH2 3.1 inh,USP1 inh
Cc1cc(F)ccc1S(=O)(=O)Nc1c(C)n(C)n(-c2ccccc2)c1=O,7.6,0.6,-8.4,-73.9*,-10.4%
CCCCc1nc2c(c3c1C[C@H](C)OC3)CN(S(=O)(=O)CCCC)CC2,·,-0.9,·,·,·
COc1ccc(CCN2CCC[C@H](CN3CCc4cc(OC)c(OC)cc4CC3=O)C2)cc1OC,·,0.1,·,·,·
COc1ccc2c(c1)OC[C@H]1[C@H]2N2C(=O)CN(Cc3ccc(F)cc3)C(=O)[C@@]2(C)[C@H]1c1ccccc1,-1.6,·,3.2,-8.4,-32.6%
CCN1CCN(CC(=O)Nc2ccc(N(C)C)cc2)CC1,-5.0,0.5,-3.8,-5.7,-4.4%
Fc1ccc(NC(=S)Nc2cccc3ccccc23)cc1F,4.3,-2.2,-1.3,21.9,-26.8%
O=S(Cc1ccc(Br)cc1)Cc1nnc(SCc2ccc(Br)cc2)n1-c1ccccc1 (configuration not stated),-19.4,-1.2,-16.2,-74.5*,6.2%
Cc1ccc(Cn2c(SCC(=O)Nc3cc(C)on3)nc3ccccc3c2=O)cc1,10.3,3.5,-2.4,-96.7*,-21.1%
NCC(=O)N[C@@H](CCCN=C(N)N)C(=O)NCC(=O)N[C@@H](CCC(=O)O)C(=O)N[C@@H](CO)C(=O)O,·,-0.4,·,·,·
Cc1cccc(C)c1NC(=S)N/N=C1\CC2CC=CC12 (configuration not stated),-2.2,0.5,7.1,-131.2*,-6.7%
Cc1ccc2c(c1)C(O)(c1c(C)[nH]c3ccccc13)C(=O)N2 (configuration not stated),5.2,-34.6*,-4.0,8.4,-21.4%
Cc1ccc(C)c(NC(=O)c2ccc3nc(CCc4ccccc4)oc3c2)c1,·,·,·,·,-21.1%
CCCn1c(-c2ccc(F)cc2)nc2c(NCCCCN(CC)CC)nc(C)nc21,·,1.9,·,·,·
Clc1cccc(CN2C3=NCCCN3c3ccccc32)c1,?,2.4,89.2,?,-5.1%
CCC(=O)Nc1cc(C(=O)O)ccc1Sc1ccccc1,10.1,3.6,0.2,-116.2*,-5.5%
CCS(=O)(=O)n1nc(-c2ccco2)nc1SC,6.4,-75.9*,-8.0,6.3,-23.5%
CCCNC1=C(N(C(C)=O)c2cccc(F)c2)C(=O)c2ccccc2C1=O,-0.9,-48.8*,9.7,3.7,?
Cc1nn(-c2ccccc2)c2c1N(CC(=O)N1CCN(c3ccccc3F)CC1)C(=O)CS2,·,·,·,·,-6.1%
CN(C)c1oc(-c2ccccc2[N+](=O)[O-])nc1C#N,-21.5,-30.2*,-0.1,-8.2,-17.6%
N=C1C(c2ccccc2)=C(O)CN1c1cccc(S(=O)(=O)Nc2cccc(C(F)(F)F)c2)c1,7.8,2.2,-30.6,·,-18.1%
CCOc1ccccc1N1CCN(C(=O)c2cc(-c3cc(OC)ccc3OC)nc3ccccc23)CC1,?,·,-3.0,?,15.8µM*
O=C(Nc1cccc(-c2cccc(F)c2)c1)C1CCN(CC2CCOC2)CC1 (configuration not stated),4.2,·,-43.5,-78.7*,-5.3%
COc1ccc(Cl)cc1NC(=O)CN(C)C(=O)CN1C(=O)NC(C)(C)C1=O,-1.1,·,14.5,-2.5,-19.5%
CCN(CC)C(=O)c1sc2c(c1C)c(=O)n(CCc1ccccc1)c(=O)n2Cc1cc(C)ccc1C,·,·,·,·,-7.3%
O=C(Nc1nc2ccccc2s1)c1ccc([N+](=O)[O-])o1,-99.7*,-0.6,0.6,-6.2,-23.5%
SMILES,Giardia killer,Coupling enz,hERG WT inh,KCNH2 3.1 inh,USP1 inh
COc1ccc(C(=O)N2CCN(C3CCCCC3)CC2)cc1OC,-3.5,-1.0,-10.6,-74.6*,3.0%
Cc1ccccc1-c1cc2c(nn1)-c1ccccc1C2=O,-18.2,-39.5*,2.4,1.5,31.6µM*
COc1ccc(CCNC(=O)C2CCN(Cc3nc(-c4ccc(OC)c(OC)c4)oc3C)CC2)cc1OC,·,·,·,·,-16.6%
CC(COc1ccccc1)N1CCC(CO)(Cc2ccccc2)CC1 (configuration not stated),-7.8,3.9,12.8,-71.5*,-21.2%
c1ccc(N2CCN(c3nc(NCc4ccco4)c4ccccc4n3)CC2)cc1,9.8,-3.6,-80.7*,-103.7*,-20.8%
CNC(=O)c1ccc(CN(C)CC(=O)Nc2ccccc2C(=O)NC2CC2)cc1,-3.4,·,6.4,-72.5*,-13.1%
CCOc1ccc(Oc2ccc(S(=O)(=O)N3CCOCC3)cc2NC(=O)CCNC(C)=O)cc1,4.8,·,-7.3,23.2,-6.5%
C=CCn1c(Cc2csc(N)n2)nnc1SCC(=O)OCC,-10.8,0.8,-0.4,-95.3*,-5.3%
Cc1ccc(NS(=O)(=O)c2ccc(Br)s2)nc1,-11.7,-36.8*,3.7,10.3,-21.3%
C=CCCCCCCCCc1nc(SCC(=O)O)n[nH]1,0.5,14.8,2.5,-8.1,-13.0%
COc1ccccc1N1CCN(c2ccc(=O)n(CC(=O)NCc3ccc(F)cc3)n2)CC1,·,·,·,·,-7.2%
O=C(COC(=O)c1cccc(OC(F)F)c1)Nc1cc(S(=O)(=O)N2CCCC2)ccc1Cl,·,·,17.0,-3.0,-15.5%
CCCN1C(=O)COc2ccc(C(=O)c3ccccc3C(=O)O)cc21,5.9,5.2,35.6,8.7,-23.8%
CC(=O)[C@@H]1[C@@H]2C(=O)N(Cc3ccccc3)C(=O)[C@@H]2C2c3ccccc3C=CN21 (some centres not stated),4.3,-33.1*,0.8,-15.5,17.8µM*
COc1ccccc1C1NC=C([N+](=O)[O-])C=C1[N+](=O)[O-] (configuration not stated),?,-17.5,3.4,-6.4,-20.6%
CN1CCN(C(=O)/C(=C/c2ccc(N(C)C)cc2)NC(=O)c2ccccc2)CC1,-8.3,-0.6,-0.4,-2.0,?
O=C(Nc1cccc(O)c1)c1cc(-c2ccc3c(c2)OCO3)on1,-82.2*,-1.7,8.3,10.8,-24.4%
O=C(CSc1nnc(-c2cccs2)n1-c1ccccc1)Nc1ccccc1,-4.8,3.0,-114.9*,-88.9*,-6.5%
O=C(Nc1ccc2nccnc2c1)N1CCCCCC1,-12.6,·,·,·,·
COc1ccc(CC2(CO)CCN(C(C)COc3ccccc3)CC2)cc1 (configuration not stated),22.8,0.2,-27.5,-94.1*,-8.3%
COc1cccc(-c2ccc(NC(=O)C3CCCN(CCCn4cccn4)C3)cc2)c1 (configuration not stated),4.0,·,2.0,-83.8*,-0.8%
CC(C)(C)NC(=O)CCN(/N=C/c1ccc([N+](=O)[O-])o1)C1=NS(=O)(=O)c2ccccc21,-92.4*,-5.0,-0.3,-21.3,-8.1%
CC(C)(C)c1ccc(C(=O)NCCCN2CCN(CCCNC(=O)c3ccc(C(C)(C)C)cc3)CC2)cc1,-0.8,1.1,-5.7,-113.6*,-3.0%
Cc1ccc(CNC(=O)c2ccc(NC(=O)N3CCSc4ncccc43)cc2)cc1,·,·,·,·,1.3%
